# Results taken from PubChem BioAssay AID1851 (National Center for Advancing Translational Sciences (NCATS), 2009).
# In all, about 16,000 compounds went through this assay and about 5,100 (32%) were called active. Another 25% or so got no clear call; they are omitted. The list shows a part of the results. Values without a mark were called inactive. Calls come from the whole dose curve; as a rule, active = well fitted curve in the direction sought with a large enough effect; inconclusive = small, poorly fitted or top-dose-only effect, or effect the other way; inactive = no such curve, though single readings can be large or run the other way.
# Molecular target: Cytochrome P450 3A4 (Homo sapiens) (UniProt P08684)
# Assay: Cytochrome panel assay with activity outcomes
# Conditions: recombinant CYP, pro-luciferin dealkylation, luminescence, p450-cyp3a4; series mostly up to 57.1 µM
# % is set by controls: 0 for no effect and ±100 for the full control effect.
# Sequence of Cytochrome P450 3A4 (Homo sapiens) (P08684 whole entry, looked up): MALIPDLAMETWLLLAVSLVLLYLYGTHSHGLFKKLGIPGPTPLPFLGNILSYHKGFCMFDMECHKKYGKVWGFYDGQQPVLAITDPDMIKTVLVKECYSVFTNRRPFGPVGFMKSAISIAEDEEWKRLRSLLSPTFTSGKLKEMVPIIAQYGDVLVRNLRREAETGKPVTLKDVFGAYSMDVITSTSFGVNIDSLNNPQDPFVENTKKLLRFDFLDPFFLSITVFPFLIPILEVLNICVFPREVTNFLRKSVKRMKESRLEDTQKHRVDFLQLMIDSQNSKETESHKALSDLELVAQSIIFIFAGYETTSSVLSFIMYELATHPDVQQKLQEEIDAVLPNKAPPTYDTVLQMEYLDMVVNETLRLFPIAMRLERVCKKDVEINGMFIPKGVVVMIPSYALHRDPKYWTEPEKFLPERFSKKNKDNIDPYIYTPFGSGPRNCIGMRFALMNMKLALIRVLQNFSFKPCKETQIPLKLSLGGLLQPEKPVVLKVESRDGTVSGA
SMILES,"activity, negative = inhibition",AC50
O=C(c1cc(C(F)(F)F)cc(C(F)(F)F)c1)N1CCC[C@@]2(CCN(Cc3nccs3)C2)C1,,3.16 µM (active)
O=c1c2ccccc2nc(-c2ccc(Br)cc2)n1Cc1ccccc1,,inactive
CC(C(=O)Nc1ccccc1Sc1ccccc1)N(c1ccccc1)S(C)(=O)=O (centres undefined),,5.01 µM (active)
Cc1ccc(C)n1C(Cc1ccccc1)C(=O)O (centres undefined),,inactive
Nc1nnnn1/N=C\c1ccc(Cl)c([N+](=O)[O-])c1,,inactive
CC(C)Oc1cccc(-n2c(CCc3c[nH]c4ccc(Br)cc34)nc3ccccc3c2=O)c1,,3.98 µM (active)
CCCCCCCCCCCCCC(=O)O[C@H](CC(=O)O)C[N+](C)(C)C,,inactive
CC(C)Cn1c(C(C)C)nc([N+](=O)[O-])c1S(=O)(=O)c1ccc(F)cc1,,4.47 µM (active)
CCN1CCN(c2nc3c(c(=O)[nH]c(=O)n3C)n2CCCSc2ncccn2)CC1,,inactive
C/C(=N\NC(=O)c1cccc(C)c1)c1cccc(NC(=O)c2ccco2)c1,-7.23% [at 2.29 µM],
c1ccc(Nc2ncnc3ccc(-c4ccc5c(c4)OCO5)cc23)cc1,,2.51 µM (active)
O=C(O)[C@H]1CCCNC1,,inactive
O=S(=O)(CC(O)COc1ccccc1Cl)c1ccccc1 (centres undefined),-5.32% [at 11.4 µM],
N[C@H](CCCP(=O)(O)O)C(=O)O,,inactive
O=C(c1cc(O)c(O)c([N+](=O)[O-])c1)c1ccccc1F,,20 µM (active)
O=C(NCCCn1ccnc1)Nc1ccc(Cl)cc1,,0.398 µM (active)
C[C@@H](O)[C@H]1C(=O)N2C(C(=O)O)=C(S[C@@H]3CN[C@H](C(=O)N(C)C)C3)[C@H](C)[C@H]12,,inactive
COc1cccc(OCc2nnc(SCC(=O)NCc3ccco3)n2C)c1,12.8% [at 2.29 µM],
NNS(=O)(=O)c1cc(C(=O)O)cc(C(=O)O)c1,-6.08% [at 11.4 µM],
CC/C(=N/Nc1ccccc1)c1cnnc(SC)n1,,25.1 µM (active)
CNc1ncnc2ccc(-c3cccc(NS(C)(=O)=O)c3)cc12,,12.6 µM (active)
CCOC(=O)n1ccn(C)c1=S,-4.03% [at 25.6 µM],
FC(F)(F)c1cc(Sc2ccccc2)nc(-c2ccccn2)n1,22.3% [at 11.4 µM],
CC(C)N=c1cc2n(-c3ccc(Cl)cc3)c3ccccc3nc-2cc1Nc1ccc(Cl)cc1,,inactive
O=C1[C@H]2[C@H]3[C@H](O)[C@H](O)C/C(=N/OCc4ccccc4)[C@@H]3CC[C@@H]2C(=O)N1Cc1ccc2c(c1)OCO2,,2 µM (active)
O=C1O[C@H](CN2CCOCC2)CN1/N=C\c1ccc([N+](=O)[O-])o1,-6.03% [at 25.6 µM],
COc1cccc(C2=NOC(C(=O)Nc3cccnc3)C2)c1 (centres undefined),,12.6 µM (active)
O=C(c1coc(=O)c2ccccc12)N1CCN(Cc2ccccc2)CC1,,inactive
O=C1C2ON(c3ccccc3)C(c3ccncc3)C2C(=O)N1c1ccccc1 (centres undefined),,14.1 µM (active)
